# Sampled rows, rich in hits. Any-hit rate of the full collection: about 3.7%.
# tim10-1 inh – tim10-1 yeast growth inhibition | 2.2% of 330,000 active | AID 463190 | S. cerevisiae tim10-1 ts strain growth, BacTiter-Glo, 24 h | inhibition, % at 20 µM;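 active = inhibition of at least 40%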;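 note: mutant grown at 25 °C; 0% = DMSO wells with yeast and 100% = wells holding no yeast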
# tim23-1 inh – inhibits growth of tim23-1 mutant yeast. S. cerevisiae tim23-1 growth, BacTiter-Glo luminescence, 24 h. inhibition, % at 20 µM. 1.3% of 330,000 active;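 active = growth inhibition of the mutant yeast at or above 50%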;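 note: temperature-sensitive mutant grown at 25 °C; plate controls were DMSO-treated mutant yeast for no effect and medium wells lacking yeast for full effect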
# TIM10 inh – TIM10 yeast growth inhibition | inhibition, % at 10 µM | AID 463195 | S. cerevisiae TIM10 strain growth, BacTiter-Glo luminescence, 24 h | 1.4% of 330,000 active;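 active = inhibition of 40% or more at the single tested concentration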;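 note: wild-type TIM10 isogenic control strain grown at permissive 25 °C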
# V-ATPase pH – regulators of yeast V-ATPase proton transport | S. cerevisiae, pHLuorin cytosolic pH fluorescence | response, % at 10 µM | 0.37% of 350,000 active | AID 504577; in the data active = response mostly above about 7.3%, no sharp cut-off; inactive = mostly below about 5.4%; note: actives read high
# PfHsp90 yeast 2 – growth inhibition of yeast expressing Plasmodium Hsp90. S. cerevisiae expressing PfHsp90, BacTiter-Glo ATP, 48 h; yeast lacking PDR1 and PDR3 efflux regulators. inhibition, % at 9.4 µM. 0.32% of 310,000 active;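 active = every replicate shows inhibition above about 80%, whatever the replicate mean, limit read from the data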;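 note: 0% = DMSO neutral controls and 100% = 20 µM radicicol positive controls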
# tim23-1 conf – confirmation of tim23-1 mutant yeast growth inhibitors; inhibition, % at 20 µM; AID 463218; 83% of 4,400 active; shares compounds with tim23-1 inh; S. cerevisiae tim23-1 growth, BacTiter-Glo luminescence, 24 h;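 active = inhibition above about 39% in either of two replicate wells at 20 µM, limit read from the data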;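 note: temperature-sensitive tim23-1 mutant grown at 25 °C; 0% = DMSO wells with yeast and 100% = medium wells without yeast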
# Starred values were filed as active, the others as inactive; / = not tested or not shown.
SMILES,tim10-1 inh,tim23-1 inh,TIM10 inh,V-ATPase pH,PfHsp90 yeast 2,tim23-1 conf
CCOc1ccc(C(C)=O)cc1COC(=O)CNC(=O)C12CC3CC(CC(C3)C1)C2,26,50*,22,6,-7,35
CCOC(=O)CN1C(=O)CC(c2ccc([N+](=O)[O-])cc2)C1=O (stereo not given),34,66*,21,2,-8,66*
Oc1c(Cl)cc(Cl)cc1C=Nc1ccccc1N1CCCC1,18,57*,14,/,/,54*
Cc1ccnc(OC(C(=O)O)C(OCc2ccccc2)(c2ccccc2)c2ccc(C(F)(F)F)cc2)n1 (stereo not given),-3,2,4,3,-16,/
Oc1ccccc1-c1cc(-c2ccc3c(c2)OCCO3)n[nH]1,31,66*,31,1,47,-2
COc1ccc(/C=C2\COc3ccccc3C2=O)c(OC)c1,15,55*,22,2,2,50*
COc1ccc(N(C)S(=O)(=O)c2cccc(C(=O)N3CCN(S(=O)(=O)c4ccc(C)cc4)CC3)c2)cc1,9,9,13,-2,3,/
O=S(=O)(c1cc(Cl)ccc1Cl)n1cccn1,20,6,22,-1,15,/
CSc1ccc(/C=C/C(=O)NC(=O)c2ccccc2O)cc1,17,27,19,2,-1,/
COc1cccc(NC(=O)c2ccccc2F)c1,-19,24,2,3,16,/
Cc1ccc(C(=O)N/N=C/c2ccc(-c3ccc(Br)cc3[N+](=O)[O-])o2)o1,17,50*,24,0,-23,67*
O=C(c1ccc(OC2CCN(CCCc3ccccc3)CC2)cc1)N1CCCC1,8,3,-1,1,-16,/
Cc1nc(SCc2nc3ccc(C(F)(F)F)cc3[nH]2)c2oc3ccccc3c2n1,33,57*,7,1,-2,49*
CC(=O)c1cccc(NC(=O)c2cc(S(=O)(=O)N3CCOCC3)cs2)c1,-6,-10,15,3,3,/
CCn1c(N2CCN(S(=O)(=O)c3ccc(Cl)cc3)CC2)nc2ccccc21,21,63*,13,-4,29,43*
CCOc1ccc(-n2ccnc(SCC(=O)Nc3ccc(CC)cc3)c2=O)cc1,16,56*,7,-3,-11,53*
COc1ccc(-c2cc(C3CC3)nc(N)c2C#N)cc1,27,24,22,-1,-10,/
O=C(NN1C(=O)c2cc(Br)ccc2NC1c1cc(Br)cc(Br)c1O)c1ccncc1 (stereo not given),32,68*,33,0,-7,74*
Cc1ccc(Sc2ccc(CO)cc2[N+](=O)[O-])cc1,32,53*,30,-1,-4,52*
Cc1[nH]n(-c2ccccc2)c(=O)c1C(c1cccc([N+](=O)[O-])c1)c1c(C)[nH]n(-c2ccccc2)c1=O,34,56*,38,4,11,60*
COc1ccc(C2=C(c3ccc(OC)c(OC)c3)CN3CCCCC3C2)cc1 (stereo not given),12,23,9,-3,1,/
CN(C)C(=O)c1c(NC(=O)c2ccco2)sc2c1CCCCC2,35,60*,35,0,17,49*
CCOc1ccc2ncc(S(=O)(=O)c3ccccc3)c(N3CCN(c4ccc(OC)cc4)CC3)c2c1,2,-7,16,0,8,/
CC(Nc1cc(=O)n(C)c(=O)n1C)c1ccccc1 (stereo not given),3,52*,9,-1,-8,2
Nc1ccc(-c2ncc(-c3ccccc3)o2)cc1,25,51*,15,1,6,39
SMILES,tim10-1 inh,tim23-1 inh,TIM10 inh,V-ATPase pH,PfHsp90 yeast 2,tim23-1 conf
CCc1nnc(NC(=O)CS(=O)(=O)Cc2ccccc2)s1,-14,-1,13,-4,-8,/
CC(=O)Nc1ccc2c(c1)CCc1ccccc1-2,39,40,14,-5,11,/
COCC(C)NC(=O)CCS(=O)(=O)c1nc(-c2ccc(OC)cc2)cc(C(F)(F)F)n1 (stereo not given),19,7,10,1,9,/
COCCNC(=S)N/N=C(\C)c1ccc(O)cc1,7,13,0,8,19,/
N#C/C(=C\c1ccccc1)C(=O)Nc1ccccn1,14,53*,30,-1,-1,25
Cn1c(=O)c2c(ncn2CC(=O)Nc2cc(S(=O)(=O)N3CCCCC3)ccc2Cl)n(C)c1=O,-1,11,-13,0,/,/
COC(=O)c1ccc2nc(NC(=O)C3CC3)sc2c1,34,51*,33,3,12,50*
Clc1ccc(Cn2cc(/C=N/n3cnnc3)c3ccccc32)c(Cl)c1,19,20,-2,-3,-17,/
NNC(=O)c1c(O)c2cccc3c2n(c1=O)CCC3,28,53*,24,-2,-2,38
Cc1nc(SCc2nc3cc(Cl)c(F)cc3[nH]2)c2oc3ccccc3c2n1,33,56*,35,2,-11,50*
O=C(NCc1ccc2c(c1)OCO2)c1ccc(-c2ccc(Cl)cc2)o1,19,55*,33,8,-61,54*
O=[N+]([O-])c1ccc(CNc2cccc(Cl)c2)s1,23,57*,23,1,-10,56*
C=C(C(=O)Oc1ccccc1C(C)(C)C)c1ccccc1,39,59*,37,/,/,56*
COc1cccc(NC(=S)N2CCC(c3ccc(C)cc3)C2)c1 (stereo not given),13,53*,11,2,13,37
Cc1ccc(C(=O)Nc2ccc(N3CCCC3)cc2)cc1,-6,-4,7,0,-7,/
COc1ccc2nc(NC(=O)c3ccco3)sc2c1,29,52*,28,0,59,37
CCC1(C)Cc2c(sc(NC(=S)NC(=O)c3ccccc3)c2C#N)CO1 (stereo not given),13,-15,11,-3,-2,/
O=C(COc1ccccc1-c1ccccc1)N/N=C/c1ccncc1,16,53*,14,4,-9,44*
Cc1cccc(Oc2nc(-c3ccccn3)nc3ccccc23)c1,40,51*,26,0,-4,46*
COc1cc2nc(SCc3ccc(F)cc3)n(Cc3cccs3)c(=N)c2cc1OC,24,24,17,-1,-20,/
C=CCn1c(SC(C)C#N)nc2sc(CC)cc2c1=O (stereo not given),-54,17,-37,-1,3,/
C=CCNC(=S)NCC=C,-4,-3,-11,6,-4,/
